Measurements: the supplement of paper PMC4466140

What was measured:
Assay in all cases: SPOT peptide array binding signal intensity (averaged, normalized) (arbitrary units (background-subtracted, floor 0; scale differs between SH3 domains)); higher = stronger binding of the SH3 domain to the peptide
AgAbp1 = target: AgAbp1
Procedure, shortened: (§1)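 Spot intensities were captured after detection with anti-GST antibody, an HRP-linked anti-mouse secondary and luminol, and quantified with Genespotter. The probes were GST-fused SH3 domains from four yeast species, produced in E. coli BL21(DE3), purified on glutathione Sepharose and incubated at 10 μg/ml overnight at 4°C on cellulose-bound synthetic 15-mer peptides with cysteines replaced by serines. Binding signal is the normalized, background-subtracted spot intensity averaged over replicates, and its arbitrary units differ between domains.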

AgBbc1 = target: AgBbc1
Procedure, shortened: as §1

AgBem1-D1 = target: AgBem1-D1
Procedure, shortened: as §1

AgBzz1-D1 = target: AgBzz1-D1
Procedure, shortened: as §1

AgBzz1-D2 = target: AgBzz1-D2
Procedure, shortened: as §1

AgCyk3 = target: AgCyk3
Procedure, shortened: as §1

AgFus1 = target: AgFus1
Procedure, shortened: as §1

AgHof1 = target: AgHof1
Procedure, shortened: as §1

AgHse1 = target: AgHse1
Procedure, shortened: as §1

AgLsb1 = target: AgLsb1
Procedure, shortened: as §1

AgLsb4 = target: AgLsb4
Procedure, shortened: as §1

AgMyo5 = target: AgMyo5
Procedure, shortened: as §1

AgNbp2 = target: AgNbp2
Procedure, shortened: as §1

AgRvs167 = target: AgRvs167
Procedure, shortened: as §1

AgSho1 = target: AgSho1
Procedure, shortened: as §1

AgSla1-D1-D2 = target: AgSla1-D1-D2
Procedure, shortened: as §1

AgSla1-D3 = target: AgSla1-D3
Procedure, shortened: as §1

CaAbp1-D1 = target: CaAbp1-D1
Procedure, shortened: as §1

CaAbp1-D2 = target: CaAbp1-D2
Procedure, shortened: as §1

CaBbc1 = target: CaBbc1
Procedure, shortened: as §1

CaBem1-D1 = target: CaBem1-D1
Procedure, shortened: as §1

CaBzz1-D1 = target: CaBzz1-D1
Procedure, shortened: as §1

CaBzz1-D2 = target: CaBzz1-D2
Procedure, shortened: as §1

CaCyk3 = target: CaCyk3
Procedure, shortened: as §1

CaFus1 = target: CaFus1
Procedure, shortened: as §1

CaHof1 = target: CaHof1
Procedure, shortened: as §1

CaHse1 = target: CaHse1
Procedure, shortened: as §1

CaLsb1 = target: CaLsb1
Procedure, shortened: as §1

CaLsb4 = target: CaLsb4
Procedure, shortened: as §1

CaMyo5 = target: CaMyo5
Procedure, shortened: as §1

CaNbp2 = target: CaNbp2
Procedure, shortened: as §1

CaRvs167 = target: CaRvs167
Procedure, shortened: as §1

CaRvs167-3 = target: CaRvs167-3
Procedure, shortened: as §1

CaSho1 = target: CaSho1
Procedure, shortened: as §1

CaSla1-D1-D2 = target: CaSla1-D1-D2
Procedure, shortened: as §1

CaSla1-D3 = target: CaSla1-D3
Procedure, shortened: as §1

ScAbp1 = target: ScAbp1
Procedure, shortened: as §1

ScBbc1 = target: ScBbc1
Procedure, shortened: as §1

ScBem1-D1 = target: ScBem1-D1
Procedure, shortened: as §1

ScBzz1-D1 = target: ScBzz1-D1
Procedure, shortened: as §1

ScBzz1-D2 = target: ScBzz1-D2
Procedure, shortened: as §1

ScCyk3 = target: ScCyk3
Procedure, shortened: as §1

ScFus1 = target: ScFus1
Procedure, shortened: as §1

ScHof1 = target: ScHof1
Procedure, shortened: as §1

ScHse1 = target: ScHse1
Procedure, shortened: as §1

ScLsb1 = target: ScLsb1
Procedure, shortened: as §1

ScLsb2 = target: ScLsb2
Procedure, shortened: as §1

ScLsb3 = target: ScLsb3
Procedure, shortened: as §1

ScLsb4 = target: ScLsb4
Procedure, shortened: as §1

ScMyo3 = target: ScMyo3
Procedure, shortened: as §1

ScMyo5 = target: ScMyo5
Procedure, shortened: as §1

ScNbp2 = target: ScNbp2
Procedure, shortened: as §1

ScPex13 = target: ScPex13
Procedure, shortened: as §1

ScRvs167 = target: ScRvs167
Procedure, shortened: as §1

ScSho1 = target: ScSho1
Procedure, shortened: as §1

ScSla1-D1-D2 = target: ScSla1-D1-D2
Procedure, shortened: as §1

ScSla1-D3 = target: ScSla1-D3
Procedure, shortened: as §1

SpAbp1-D1 = target: SpAbp1-D1
Procedure, shortened: as §1

SpBbc1 = target: SpBbc1
Procedure, shortened: as §1

SpBzz1-D1 = target: SpBzz1-D1
Procedure, shortened: as §1

SpBzz1-D2 = target: SpBzz1-D2
Procedure, shortened: as §1

SpCyk3 = target: SpCyk3
Procedure, shortened: as §1

SpHof1 = target: SpHof1
Procedure, shortened: as §1

SpHof1-2 = target: SpHof1-2
Procedure, shortened: as §1

SpHof1-3 = target: SpHof1-3
Procedure, shortened: as §1

SpHse1 = target: SpHse1
Procedure, shortened: as §1

SpLsb1 = target: SpLsb1
Procedure, shortened: as §1

SpLsb4 = target: SpLsb4
Procedure, shortened: as §1

SpMyo1 = target: SpMyo1
Procedure, shortened: as §1

SpNbp2 = target: SpNbp2
Procedure, shortened: as §1

SpPex13 = target: SpPex13
Procedure, shortened: as §1

SpRvs167 = target: SpRvs167
Procedure, shortened: as §1

SpSla1-D1-D2 = target: SpSla1-D1-D2
Procedure, shortened: as §1

SpSla1-D3 = target: SpSla1-D3
Procedure, shortened: as §1

B1: unnamed (peptide)
chain: KMSRSPPRPPSLKII
SPOT peptide array binding signal intensity (AgAbp1): 329 | SPOT peptide array binding signal intensity (AgBbc1): 145 | SPOT peptide array binding signal intensity (AgBem1-D1): 707 | SPOT peptide array binding signal intensity (AgBzz1-D1): 85.5 | SPOT peptide array binding signal intensity (AgBzz1-D2): 35 | SPOT peptide array binding signal intensity (AgCyk3): 4 | SPOT peptide array binding signal intensity (AgFus1): 180 | SPOT peptide array binding signal intensity (AgHof1): 17 | SPOT peptide array binding signal intensity (AgHse1): 99 | SPOT peptide array binding signal intensity (AgLsb1): 20 | SPOT peptide array binding signal intensity (AgLsb4): ≤ 0 | SPOT peptide array binding signal intensity (AgMyo5): 10.5 | SPOT peptide array binding signal intensity (AgNbp2): 1350 | SPOT peptide array binding signal intensity (AgRvs167): 4.5 | SPOT peptide array binding signal intensity (AgSho1): 228 | SPOT peptide array binding signal intensity (AgSla1-D1-D2): 25 | SPOT peptide array binding signal intensity (AgSla1-D3): 9.25 | SPOT peptide array binding signal intensity (CaAbp1-D1): 734 | SPOT peptide array binding signal intensity (CaAbp1-D2): 1170 | SPOT peptide array binding signal intensity (CaBbc1): 564 | SPOT peptide array binding signal intensity (CaBem1-D1): 83 | SPOT peptide array binding signal intensity (CaBzz1-D1): 1880 | SPOT peptide array binding signal intensity (CaBzz1-D2): 466 | SPOT peptide array binding signal intensity (CaCyk3): 36 | SPOT peptide array binding signal intensity (CaFus1): 974 | SPOT peptide array binding signal intensity (CaHof1): 0.5 | SPOT peptide array binding signal intensity (CaHse1): 58.5 | SPOT peptide array binding signal intensity (CaLsb1): 2.5 | SPOT peptide array binding signal intensity (CaLsb4): 588 | SPOT peptide array binding signal intensity (CaMyo5): 44.5 | SPOT peptide array binding signal intensity (CaNbp2): 1320 | SPOT peptide array binding signal intensity (CaRvs167): 68 | SPOT peptide array binding signal intensity (CaRvs167-3): ≤ 0 | SPOT peptide array binding signal intensity (CaSho1): 939 | SPOT peptide array binding signal intensity (CaSla1-D1-D2): 337 | SPOT peptide array binding signal intensity (CaSla1-D3): 258 | SPOT peptide array binding signal intensity (ScAbp1): 178 | SPOT peptide array binding signal intensity (ScBbc1): 69.5 | SPOT peptide array binding signal intensity (ScBem1-D1): 8 | SPOT peptide array binding signal intensity (ScBzz1-D1): 57 | SPOT peptide array binding signal intensity (ScBzz1-D2): 25.5 | SPOT peptide array binding signal intensity (ScCyk3): 5 | SPOT peptide array binding signal intensity (ScFus1): 463 | SPOT peptide array binding signal intensity (ScHof1): 0.75 | SPOT peptide array binding signal intensity (ScHse1): 99.5 | SPOT peptide array binding signal intensity (ScLsb1): 39.8 | SPOT peptide array binding signal intensity (ScLsb2): 18 | SPOT peptide array binding signal intensity (ScLsb3): 742 | SPOT peptide array binding signal intensity (ScLsb4): 142 | SPOT peptide array binding signal intensity (ScMyo3): 142 | SPOT peptide array binding signal intensity (ScMyo5): 47.2 | SPOT peptide array binding signal intensity (ScNbp2): 2300 | SPOT peptide array binding signal intensity (ScPex13): 464 | SPOT peptide array binding signal intensity (ScRvs167): 123 | SPOT peptide array binding signal intensity (ScSho1): 634 | SPOT peptide array binding signal intensity (ScSla1-D1-D2): 653 | SPOT peptide array binding signal intensity (ScSla1-D3): 270 | SPOT peptide array binding signal intensity (SpAbp1-D1): 177 | SPOT peptide array binding signal intensity (SpBbc1): 6.75 | SPOT peptide array binding signal intensity (SpBzz1-D1): 1270 | SPOT peptide array binding signal intensity (SpBzz1-D2): 79.2 | SPOT peptide array binding signal intensity (SpCyk3): 9 | SPOT peptide array binding signal intensity (SpHof1): 19.5 | SPOT peptide array binding signal intensity (SpHof1-2): 27 | SPOT peptide array binding signal intensity (SpHof1-3): 139 | SPOT peptide array binding signal intensity (SpHse1): 70 | SPOT peptide array binding signal intensity (SpLsb1): 9.75 | SPOT peptide array binding signal intensity (SpLsb4): 1060 | SPOT peptide array binding signal intensity (SpMyo1): 224 | SPOT peptide array binding signal intensity (SpNbp2): 146 | SPOT peptide array binding signal intensity (SpPex13): 17 | SPOT peptide array binding signal intensity (SpRvs167): 92.3 | SPOT peptide array binding signal intensity (SpSla1-D1-D2): 17 | SPOT peptide array binding signal intensity (SpSla1-D3): 138
